Laboratory results as given in PubChem BioAssay.
Active and inactive are the calls of the source. Unless noted, how the calls were made is not given here.

What was measured:
[1] = A549 cell viability effects, profiling panel, calcein-AM fluorescence, 48 h, basal (AID 1162); settings: higher = more signal; further: test concentration not given here
[2] = adipocyte viability effects, profiling panel, cell-based, 3T3-L1 adipocytes, calcein-AM fluorescence, 48 h, basal (AID 1163); settings: 3T3-L1 adipocytes viability, higher = more signal; further: test concentration not given here
[3] = HepG2 cell viability effects, profiling panel, calcein-AM fluorescence, 48 h, basal (AID 1164); settings: higher = more signal; further: test concentration not given here
[4] = MM1S cell viability effects, profiling panel, calcein-AM fluorescence, 48 h, basal (AID 1165); settings: higher = more signal;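 further: viability of MM1S multiple myeloma cells under basal unstimulated conditions; test concentration not given here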
[5] = basal RPMI8226 viability, no added stimulus, profiling panel, cell-based, calcein-AM fluorescence, 48 h, PK04 Diversity Set (AID 1166); settings: RPMI8226 myeloma viability, higher = more signal;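 further: cells grown under basal conditions without added stimulus; test concentration not given here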
[6] = basal HepG2 mitochondrial membrane potential changes, profiling panel, cell-based, JC-1 fluorescence, 24 h, 100 nL compound (AID 1167); settings: higher = more signal; further: test concentration not given here
[7] = basal 3T3-L1 adipocyte mitochondrial potential changes, profiling panel, cell-based, JC-1 fluorescence, 3T3-L1 adipocytes, 24 h, 100 nL compound (AID 1168); settings: JC-1 mitochondrial fluorescence, higher = more signal, called active from +8 up or from −8 down; further: test concentration not given here
[8] = basal RPMI8226 mitochondrial membrane potential changes, profiling panel, cell-based, JC-1 fluorescence, 24 h, 100 nL compound (AID 1169); settings: RPMI8226 myeloma, JC-1 mitochondrial potential fluorescence, higher = more signal; further: test concentration not given here
[9] = basal MM1S mitochondrial membrane potential changes, profiling panel, cell-based, JC-1 fluorescence, 24 h, 100 nL compound (AID 1170); settings: higher = more signal; further: test concentration not given here
[10] = A549 lung cancer cell viability effects, profiling panel, resazurin fluorescence, 24 h, PK04 Diversity Set (AID 1171); settings: higher = more signal, called active from +8 up or from −8 down; further: test concentration not given here
[11] = HepG2 liver cancer cell viability effects, profiling panel, resazurin fluorescence, 24 h, PK04 Diversity Set (AID 1172); settings: higher = more signal; further: test concentration not given here
[12] = basal S. cerevisiae growth modulation, no modifier, primary screen, OD600, strain BY4716, 24 h, basal condition (AID 1173); settings: OD600, 24 h, higher = more signal, called active from +8 up or from −8 down
[13] = MM1S myeloma cell viability, profiling panel, resazurin fluorescence, basal, 24 h, PK04 Diversity Set (AID 1174); settings: higher = more signal, called active from +8 up or from −8 down;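 further: MM1S multiple myeloma cell line; test concentration not given here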
[14] = target: Dihydroorotate dehydrogenase (quinone), mitochondrial (Plasmodium falciparum (isolate 3D7)) (UniProt Q08210); experiment: PfDHODH enzyme inhibitors, primary screen, biochemical, C-terminal His tag, absorbance 600 nm (AID 1175); settings: DCIP absorbance 600 nm, higher = more signal, called active from +8 up or from −8 down;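 further: recombinant parasite enzyme with a five histidine tag at its C terminus; test concentration not given here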
[15] = P. aeruginosa biofilm formation inhibitors, primary screen, strain PAO1, LB-PBS medium, absorbance 600 nm (AID 1176); further: test concentration not given here; settings: P. aeruginosa PAO1 growth/biofilm, A600, 12 h; higher = more signal
[16] = S. cerevisiae RM11-1a growth modifiers, primary screen, strain RM11-1a, OD600, basal, 24 h (AID 1177); settings: OD600, 24 h, higher = more signal, called active from +8 up or from −8 down;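 further: cultures grown under basal conditions with no added stressor; test concentration not given here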
[17] = E. coli acrAB mutant growth effects, primary screen, E. coli filamentation inducers, strain DRC39, OD650, 24 h (AID 1178); settings: higher = more signal, called active from +8 up or from −8 down;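 further: growth measured as culture turbidity by optical density at 650 nm; test concentration not given here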
[18] = E. coli acrAB mutant growth effects, primary screen, E. coli filamentation inducers, strain DRC39, OD650, 48 h (AID 1179);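 further: screen aims at cell division blockers that make cells filament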; settings: E. coli DRC39 delta-acrAB growth, higher = more signal, called active from +8 up or from −8 down
[19] = RPMI8226 myeloma cell viability, profiling panel, resazurin fluorescence, basal, 24 h, PK04 Diversity Set (AID 1180); settings: higher = more signal;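 further: RPMI8826 multiple myeloma cell line at 5000 cells per well; test concentration not given here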
[20] = target: E3 ubiquitin-protein ligase XIAP (Homo sapiens) (UniProt P98170); experiment: XIAP binders, primary screen, biophysical, small-molecule microarray, fluorescence 635 nm (AID 1181); settings: small-molecule microarray binding, higher = more signal;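 further: score merges 667 nm emission and signal to noise over triplicate slides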
Sequence of E3 ubiquitin-protein ligase XIAP (Homo sapiens) (P98170 whole entry, looked up): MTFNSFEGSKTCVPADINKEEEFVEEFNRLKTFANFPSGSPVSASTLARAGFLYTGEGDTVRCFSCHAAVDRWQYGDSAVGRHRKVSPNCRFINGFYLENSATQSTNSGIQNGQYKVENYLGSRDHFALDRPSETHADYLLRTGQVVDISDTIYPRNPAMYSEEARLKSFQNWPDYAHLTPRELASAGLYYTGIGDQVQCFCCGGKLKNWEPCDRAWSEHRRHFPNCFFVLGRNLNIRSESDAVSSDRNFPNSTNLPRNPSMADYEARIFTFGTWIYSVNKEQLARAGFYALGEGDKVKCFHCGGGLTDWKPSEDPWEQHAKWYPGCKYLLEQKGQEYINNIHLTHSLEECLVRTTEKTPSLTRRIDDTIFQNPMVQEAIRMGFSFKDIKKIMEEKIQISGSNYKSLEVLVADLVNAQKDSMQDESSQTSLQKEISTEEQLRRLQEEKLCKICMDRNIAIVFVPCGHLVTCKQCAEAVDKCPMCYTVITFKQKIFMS

Sequence of Dihydroorotate dehydrogenase (quinone), mitochondrial (Plasmodium falciparum (isolate 3D7)) (Q08210 whole entry, looked up): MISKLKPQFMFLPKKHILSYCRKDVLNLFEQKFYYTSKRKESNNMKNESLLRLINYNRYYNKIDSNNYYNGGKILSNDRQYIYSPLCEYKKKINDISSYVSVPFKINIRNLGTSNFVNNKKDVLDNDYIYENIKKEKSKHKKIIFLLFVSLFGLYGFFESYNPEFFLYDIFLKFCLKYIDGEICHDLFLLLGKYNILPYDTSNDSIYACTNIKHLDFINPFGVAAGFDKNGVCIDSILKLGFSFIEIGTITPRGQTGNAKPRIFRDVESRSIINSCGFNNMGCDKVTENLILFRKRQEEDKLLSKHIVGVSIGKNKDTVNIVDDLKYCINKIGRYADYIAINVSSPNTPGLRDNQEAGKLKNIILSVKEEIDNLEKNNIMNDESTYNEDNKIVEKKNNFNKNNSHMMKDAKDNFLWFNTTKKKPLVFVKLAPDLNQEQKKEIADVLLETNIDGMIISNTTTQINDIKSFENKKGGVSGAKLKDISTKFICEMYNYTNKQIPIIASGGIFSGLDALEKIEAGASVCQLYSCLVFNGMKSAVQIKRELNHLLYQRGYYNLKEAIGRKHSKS

SMILES	z-score [1]	z-score [2]	z-score [3]	z-score [4]	z-score [5]	z-score [6]	z-score [7]	z-score [8]	z-score [9]	z-score [10]	z-score [11]	z-score [12]	z-score [13]	composite z-score [14]	z-score [15]	z-score [16]	z-score [17]	z-score [18]	z-score [19]	composite z-score [20]
Cc1ccc(S[C@]2(C(=O)NC(C)C)CC(=O)N(Cc3ccccc3C(F)(F)F)[C@@H]2c2ccc(CO)cc2I)cc1	0.0252	0.384	-0.933	-2.38	-3.2	-0.361	-0.123 (inactive)	-0.399	-2.48	1.32 (inactive)	0.105	-5.85 (inactive)	-1.86 (inactive)	-1.47 (inactive)	0.27 (inactive)	-2.43 (inactive)	0.221 (inactive)	0.201 (inactive)	-2.09	-0.126
CC(C)(C)OC(=O)CC[C@]1(C(=O)N2CCOCC2)N=C(c2ccc(OCCCO)cc2)O[C@H]1c1ccccc1	0.134	0.233	1.01	1.38	0.0928	0.839	0.453 (inactive)	0.0149	-0.703	-0.743 (inactive)	-0.149	-0.243 (inactive)	-1.56 (inactive)	-0.127 (inactive)	-0.537 (inactive)	-0.294 (inactive)	0.301 (inactive)	0.553 (inactive)	0.48	0.0003
O=C1O[C@@H](c2ccccc2)[C@@H](c2ccccc2)N2[C@@H](c3ccccc3OCCO)[C@]3(C(=O)Nc4ccc(C#CC5=CCCCC5)cc43)[C@@H](C(=O)NC[C@H](O)c3ccccc3)[C@H]12	-1.37	1.68	-3.07	-3.25	-4.07	-2.4	2.81 (inactive)	-0.664	-2	-1.46 (inactive)	-1.33	0.961 (inactive)	-7.07 (inactive)	0.578 (inactive)	0.787 (inactive)	0.979 (inactive)	-0.0029 (inactive)	-0.208 (inactive)	-5.79	-0.16
COC1(C)CN(Cc2ccccc2Br)[C@H](/C=C/c2ccccc2)[C@H](Cc2ccccc2)O1 (stereo not given in full)	0.411	1.2	0.875	-0.245	-0.0348	-0.545	-0.35 (inactive)	-0.19	-0.861	0.494 (inactive)	1.1	-0.138 (inactive)	0.832 (inactive)	-0.167 (inactive)	0.331 (inactive)	0.44 (inactive)	0.531 (inactive)	0.523 (inactive)	1.2	-0.102
[N-]=[N+]=Nc1ccccc1[C@@H]1OC(c2ccc(OCCCO)cc2)=N[C@]1(CCS(=O)(=O)c1ccccc1)C(=O)NCCN1CCOCC1	0.652	1.37	-0.229	0.351	-1.58	0.0652	-0.783 (inactive)	-0.465	-1.2	0.465 (inactive)	-0.376	-1.32 (inactive)	-0.195 (inactive)	0.313 (inactive)	0.236 (inactive)	-0.309 (inactive)	0.833 (inactive)	-0.278 (inactive)	-0.659	-0.34
COc1cc2c(cc1OC)CN(C(=O)[C@H]1[C@@H]3C(=O)O[C@@H](c4ccccc4)[C@@H](c4ccccc4)N3[C@@H](c3ccc(OCCO)cc3)[C@]13C(=O)Nc1ccc(C#CCCO)cc13)CC2	0.269	-0.16	-0.142	-0.0509	0.77	-1.21	0.764 (inactive)	-0.453	-1.07	0.604 (inactive)	0.687	2.35 (inactive)	0.113 (inactive)	0.129 (inactive)	1.56 (inactive)	2.49 (inactive)	-0.321 (inactive)	-0.61 (inactive)	0.969	-0.351
O=C1OCCC=C[C@H]2OC34C=CCN(c5ccc(Cl)cc5)C(=O)[C@H]3N(CCCCCO)C(=O)[C@@H]4C12 (stereo not given in full)	0.657	0.0279	1.11	1.54	-0.579	0.989	1.14 (inactive)	0.211	0.0628	1.03 (inactive)	1.25	-0.508 (inactive)	0.89 (inactive)	-0.417 (inactive)	-0.525 (inactive)	-0.429 (inactive)	1.68 (inactive)	1.83 (inactive)	0.599	0.23
CC(C)C(CO)N1C(=O)[C@]2(C)C3C(=O)OCCC/C=C\[C@H]3OC23C=CCN(c2ccc(Cl)cc2)C(=O)[C@@H]13 (stereo not given in full)	-0.0554	-0.199	1.08	0.547	0.163	-0.484	-0.52 (inactive)	-0.634	-0.0291	-0.503 (inactive)	-0.575	0.0095 (inactive)	-0.581 (inactive)	-1.04 (inactive)	-0.36 (inactive)	-0.3 (inactive)	-0.391 (inactive)	-0.261 (inactive)	-0.713	0.117
Cc1c(NC(=O)/C(C#N)=C/C=C/c2ccccc2[N+](=O)[O-])c(=O)n(-c2ccccc2)n1C	-1.22	-0.355	-1.71	-3.09	-2.1	-1.76	-0.0694 (inactive)	-0.588	-0.994	-1.43 (inactive)	-1.25	-0.0708 (inactive)	-0.729 (inactive)	0.512 (inactive)	-0.6 (inactive)	-0.061 (inactive)	1.06 (inactive)	-0.241 (inactive)	-1.73	-0.0172
O=C(O)[C@]1(Cc2ccccc2)N=C(c2ccc(OCCCO)cc2)O[C@@H]1c1ccccc1	1.07	-1.44	0.493	0.427	0.261	-0.121	0.766 (inactive)	-0.833	-0.38	0.455 (inactive)	0.424	-1.13 (inactive)	0.723 (inactive)	0.84 (inactive)	-0.912 (inactive)	-0.002 (inactive)	0.0717 (inactive)	1.01 (inactive)	1.09	-0.258
CN(C)CCCNC(=O)[C@@H]1c2ccccc2C(=O)N(Cc2ccc(OC(F)(F)F)cc2)[C@H]1c1ccc(CO)cc1	1.71	1.91	-0.0979	0.584	-2.39	3.72	-0.463 (inactive)	-0.114	-1.13	0.989 (inactive)	-0.39	0.0639 (inactive)	0.983 (inactive)	0.853 (inactive)	0.407 (inactive)	1 (inactive)	0.897 (inactive)	-0.193 (inactive)	0.818	-0.117
C=C[C@@H](COC(C)=O)NS(=O)(=O)c1ccc(Br)cc1	0.0976	-0.342	1.04	-2.08	-1.74	-0.742	-0.195 (inactive)	-0.0875	-0.259	-1.82 (inactive)	-1.44	-11.8 (active)	-1.82 (inactive)	-0.502 (inactive)	-0.152 (inactive)	0.628 (inactive)	-0.528 (inactive)	0.0818 (inactive)	-0.978	-0.184
CON(C)C(=O)C=C1C[C@@H](c2cccc(Cl)c2)O[C@@H](c2cccc(Cl)c2)O1	-1.5	0.559	-2.18	-2.44	-4.18	3.67	0.748 (inactive)	-1.09	-1.16	2.23 (inactive)	0.485	-0.283 (inactive)	0.0896 (inactive)	-0.558 (inactive)	-0.184 (inactive)	1.21 (inactive)	-0.471 (inactive)	0.134 (inactive)	0.515	-0.0827
CN1C2C=C(CCCO)C(C3C(=O)N(C(N)=O)C(=O)C32)C1c1cccs1 (stereo not given)	-0.452	-0.086	-0.099	-0.542	0.204	-0.742	-1 (inactive)	1.17	-0.0274	-0.268 (inactive)	-1	0.53 (inactive)	-0.135 (inactive)	0.837 (inactive)	-0.329 (inactive)	1.37 (inactive)	-0.967 (inactive)	-0.837 (inactive)	-0.69	3.82
COCCOC(=O)N1C(=O)[C@@]2(c3cc(C#CC4(O)CCCCCC4)ccc31)[C@H](C(=O)N1CCCCCCC1)[C@H]1C(=O)O[C@H](c3ccccc3)[C@H](c3ccccc3)N1[C@@H]2c1ccc(OCCO)cc1	0.364	1.85	0.783	-1.62	-2.6	-0.914	-2.37 (inactive)	-0.693	-0.756	1.08 (inactive)	0.304	0.397 (inactive)	0.67 (inactive)	-2.1 (inactive)	2.03 (inactive)	1.51 (inactive)	-0.151 (inactive)	0.201 (inactive)	0.918	0.293
C[C@]1(C(=O)O)c2ccccc2C(=O)N(Cc2ccccc2)[C@H]1c1ccc(CO)cc1	0.277	0.504	0.67	0.132	0.0631	1.33	0.114 (inactive)	-0.768	0.161	1.08 (inactive)	0.244	0.451 (inactive)	0.936 (inactive)	0.798 (inactive)	-0.633 (inactive)	1.91 (inactive)	-0.0256 (inactive)	-0.373 (inactive)	0.988	0.013
COc1ccc([Si](C)(C)[C@@H]2[C@@H](CC(=O)N3CCC[C@H]3CO)O[C@]3(C(=O)N(Cc4ccc(N5C(=O)c6cccc7cccc5c67)cc4)c4ccccc43)[C@H]2C)cc1	-1.22	1.43	-2.94	-2.75	-4.35	-1.18	-0.209 (inactive)	-1.01	-2.21	-3.19 (inactive)	-2.57	0.165 (inactive)	-2.82 (inactive)	-0.0108 (inactive)	-0.012 (inactive)	1.36 (inactive)	0.3 (inactive)	-0.138 (inactive)	-4.75	-0.0386
C[C@@H](OCc1ccccc1)C1NC(=O)[C@@]23C(=O)N[C@@H](Cc4ccccc4)C2[C@H](C)[C@@]2(C)O[C@H]2C3/C=C/C/C=C\CNC(=O)CNC1=O (stereo not given in full)	0.758	1.41	-0.762	0.125	-1.25	-0.332	-0.475 (inactive)	0.158	0.146	-0.694 (inactive)	-0.816	-0.303 (inactive)	-0.555 (inactive)	-0.402 (inactive)	0.662 (inactive)	-0.509 (inactive)	0.0899 (inactive)	-0.754 (inactive)	-0.724	-0.0351
